The values that follow come from PubChem BioAssay (NCATS).

Values without a mark were called inactive. Results filed as inconclusive are left out. The source made the active and inactive calls. Unless noted, calls follow the shape of the dose curve; as a rule, active = well fitted curve in either direction with a large enough effect (not every such curve was filed as active); inconclusive = small, poorly fitted or top-dose-only effect, or another doubt; inactive = flat fitted curve, though single readings scatter. Some results are limits rather than exact numbers.

The target in assay [1] is Lysosomal acid glucosylceramidase (Homo sapiens) (UniProt P04062). As to the kind of experiment: Glucocerebrosidase-p2 (AID 348; in the data active = potency below about 10 µM; also: potency is read from the fitted curve at half-maximal effect). Particulars: purified GBA, blue fluorogenic substrate, 40 min. In outline: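 Normal human glucocerebrosidase (0.2 nM) with blue fluorogenic substrate (80 uM final) in citrate/phosphate pH 5.9 with 10mM sodium taurocholate, 0.01% tween-20; 40 min RT, NaOH/glycine stop; fluorescence Ex 365/Em 440; AC50 from a titration from 0.6 nM upwards.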
Sequence of Lysosomal acid glucosylceramidase (Homo sapiens) (P04062 whole entry, looked up): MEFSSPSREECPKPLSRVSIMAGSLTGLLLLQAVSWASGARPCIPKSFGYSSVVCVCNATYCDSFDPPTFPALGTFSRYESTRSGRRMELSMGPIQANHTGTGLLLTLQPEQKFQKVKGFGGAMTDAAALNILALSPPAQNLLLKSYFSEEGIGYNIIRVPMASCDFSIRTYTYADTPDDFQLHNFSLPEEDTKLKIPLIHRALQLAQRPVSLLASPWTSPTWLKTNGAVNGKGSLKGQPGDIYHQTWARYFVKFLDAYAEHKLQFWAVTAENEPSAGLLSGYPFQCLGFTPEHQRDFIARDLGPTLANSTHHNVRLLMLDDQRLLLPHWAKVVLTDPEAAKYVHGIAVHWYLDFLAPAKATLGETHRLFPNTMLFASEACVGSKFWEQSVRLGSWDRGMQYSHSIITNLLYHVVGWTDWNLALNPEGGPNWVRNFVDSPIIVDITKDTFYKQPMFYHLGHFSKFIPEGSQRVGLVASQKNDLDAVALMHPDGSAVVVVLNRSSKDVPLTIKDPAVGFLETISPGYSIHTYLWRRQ

Assay [2] is described as follows: AP1 Signaling Pathway (AID 357). Also: % is scaled to controls: 0 for no effect and ±100 for the full control effect. The following applies: ME-180 AP-1-bla reporter, EGF-induced, beta-lactamase ratio, 5 h; at 7.69 µM (top of the series) unless noted. In outline: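 AP-1-bla ME-180 cells with beta-lactamase reporter under AP-1 response element, stimulated with EC50 EGF; compounds titrated, 5 hours at 37 degrees Celsius. CCF4 read at 460/530 nm ratio; positive and negative modulators judged by AC50.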

Assay [3] addresses Cytochrome P450 1A2 (Homo sapiens) (UniProt P05177). The assay can be described thus: p450-cyp1a2 (AID 410; calls by dose curve; also: potency is read from the fitted curve at half-maximal effect;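 as to activity change, negative = inhibition: -100% = full effect of reference inhibitor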). The following applies: recombinant CYP1A2, luciferin-ME demethylation, luminescence; series mostly up to 11.4 µM. In outline:
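O-Demethylation of luciferin 6' methyl ether by human CYP1A2 is monitored as luciferase luminescence. Substrate sits at Km (100uM); enzyme is 20nM. Values are scaled to 57 uM furafylline as maximal inhibition.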

The nature of assay [4]: Stat Signaling Pathway (AID 446).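 Also: ME-180 cervical cancer cells given 40 pM IL-6 alongside compound; SIE-controlled beta-lactamase reporter measured as 460/530 nm FRET emission ratio; % is scaled to controls: 0 for no effect and ±100 for the full control effect.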 Particulars: ME-180 SIE beta-lactamase reporter, IL-6 stimulated, 5 h; at 7.69 µM (top of the series) unless noted. In outline:
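Emission at 460 and 530 nm (excitation 405 nm) reports SIE-controlled beta-lactamase in ME-180 cells. Cells received compound with 40 pM IL-6 for 5 hrs at 37 C; data scaled between 300 pM IL-6 and 125 nM JAK-inhibitor controls.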

In assay [5] the target is Glucocorticoid receptor (Homo sapiens) (UniProt P04150). The assay can be described thus: GR-GFP Redistribution (AID 450;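 active = compounds whose dose series gives a full or clear partial fitted curve of increased nuclear translocation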; also: potency is read from the fitted curve at half-maximal effect). Particulars: U2OS GR-GFP nuclear translocation, laser cytometry, 2 h.
Sequence of Glucocorticoid receptor (Homo sapiens) (P04150 whole entry, looked up): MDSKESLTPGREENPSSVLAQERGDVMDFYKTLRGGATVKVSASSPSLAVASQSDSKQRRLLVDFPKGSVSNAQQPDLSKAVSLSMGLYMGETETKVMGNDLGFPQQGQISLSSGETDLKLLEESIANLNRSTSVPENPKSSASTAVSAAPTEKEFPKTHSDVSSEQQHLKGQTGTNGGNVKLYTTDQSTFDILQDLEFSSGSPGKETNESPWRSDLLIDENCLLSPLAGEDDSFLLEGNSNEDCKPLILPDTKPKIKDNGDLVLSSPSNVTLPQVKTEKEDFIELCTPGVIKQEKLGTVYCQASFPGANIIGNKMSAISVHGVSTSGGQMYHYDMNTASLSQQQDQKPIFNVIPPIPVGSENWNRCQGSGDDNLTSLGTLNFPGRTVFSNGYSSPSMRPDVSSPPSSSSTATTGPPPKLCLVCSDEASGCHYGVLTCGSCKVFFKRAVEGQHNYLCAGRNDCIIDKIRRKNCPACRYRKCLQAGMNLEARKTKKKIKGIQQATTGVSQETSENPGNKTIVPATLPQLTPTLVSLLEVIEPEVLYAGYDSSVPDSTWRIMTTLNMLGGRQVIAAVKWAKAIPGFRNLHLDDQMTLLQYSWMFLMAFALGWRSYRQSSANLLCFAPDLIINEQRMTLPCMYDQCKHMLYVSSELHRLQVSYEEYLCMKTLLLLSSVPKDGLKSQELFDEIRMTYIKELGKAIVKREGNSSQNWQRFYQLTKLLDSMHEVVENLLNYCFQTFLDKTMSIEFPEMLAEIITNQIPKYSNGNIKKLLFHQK
Assay [6] has the same target. The assay can be described thus: GR-EFC Redistribution (AID 451; calls by dose curve; also: potency is read from the fitted curve at half-maximal effect). The following applies: CHO-K1 GR-EFC translocation, beta-gal luminescence, 2 h. In outline:
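Translocation of GR-ED fusion to nuclear EA restores b-gal, read by luminescence after 1 h room-temperature detection. Engineered CHO-K1 biosensor cells, 1,000/well, exposed 2 h at 37 C to titrations up to 46 uM final.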

Assay [7] addresses Mitogen-activated protein kinase 10 (Mus musculus) (UniProt Q61831). The assay can be described thus: JNK3 AlphaScreen Assay (AID 530).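 Also: kinase came from lysate of stimulated human HepG2 cells; signal reports phosphorylation of biotinylated GST-cJun 1-79 at Ser73 with 10 µM ATP; % is scaled to controls: 0 for no effect and ±100 for the full control effect.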 Particulars: JNK3 lysate, c-Jun phosphorylation; series mostly up to 11.4 µM. In outline: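 qHTS titrations with 15 min compound pre-incubation before adding ATP (10 uM final). Read-out: AlphaScreen of Ser73-phosphorylated biotin-GST-cJun using HepG2 lysate JNK3 activated by IL-1β and TNFα.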
A general note: In Alpha technology, singlet oxygen from a donor bead excites a nearby acceptor bead.

The target in assay [8] is 3',5'-cyclic-AMP phosphodiesterase 4B (Homo sapiens) (UniProt Q07343). As to the kind of experiment: qHTS Assay for Inhibitors of PDE-IV (AID 607; active = well fitted activation curve with a large enough effect in the main read-out, with a control signal flat, not every such curve was filed as active; also: % of control where 0% means no effect). The following applies: HEK293 ACTOne CNG channel cells, membrane potential fluorescence; series mostly up to 22.9 µM. In outline: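 The readout is membrane depolarisation from a cAMP-sensing CNG channel, detected with a potential dye at ex 535/em 590. Cells were HEK293-derived (endogenous PDE-IV) at 1000 cells/well, titrated up to 22.9 uM final.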
Sequence of 3',5'-cyclic-AMP phosphodiesterase 4B (Homo sapiens) (Q07343 whole entry, looked up): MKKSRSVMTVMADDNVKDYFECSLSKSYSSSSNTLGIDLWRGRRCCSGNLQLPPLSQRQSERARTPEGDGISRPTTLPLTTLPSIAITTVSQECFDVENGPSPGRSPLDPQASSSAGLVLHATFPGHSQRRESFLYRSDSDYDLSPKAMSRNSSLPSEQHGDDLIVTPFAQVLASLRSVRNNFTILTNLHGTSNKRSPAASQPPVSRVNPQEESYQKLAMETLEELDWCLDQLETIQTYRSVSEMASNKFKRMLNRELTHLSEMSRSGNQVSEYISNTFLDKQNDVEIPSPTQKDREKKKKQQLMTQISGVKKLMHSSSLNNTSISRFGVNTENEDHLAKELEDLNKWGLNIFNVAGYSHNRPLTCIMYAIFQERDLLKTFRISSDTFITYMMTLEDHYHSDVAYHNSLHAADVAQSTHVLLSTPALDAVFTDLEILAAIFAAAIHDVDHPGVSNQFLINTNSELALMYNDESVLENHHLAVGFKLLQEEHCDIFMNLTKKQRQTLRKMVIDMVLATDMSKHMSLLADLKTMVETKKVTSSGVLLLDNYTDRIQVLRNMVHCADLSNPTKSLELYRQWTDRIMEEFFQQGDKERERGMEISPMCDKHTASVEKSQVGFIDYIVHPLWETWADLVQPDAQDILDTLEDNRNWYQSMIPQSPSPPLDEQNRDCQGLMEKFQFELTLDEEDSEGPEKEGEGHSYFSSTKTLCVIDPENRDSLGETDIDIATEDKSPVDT

Assay [9] addresses Cytochrome P450 3A4 (Homo sapiens) (UniProt P08684). The assay can be described thus: qHTS Assay for Activators of Cytochrome P450 3A4 (AID 885; active = well fitted curve in the direction sought with a large enough effect; an effect the other way counts as inactive or inconclusive; also: nearly all actives have a fitted effect of over 65% in size). The following applies: recombinant CYP3A4, Luciferin-PPXE luminescence, 60 min; series mostly up to 11.4 µM. In outline: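 Activators are scored by enhanced luminescence from CYP3A4 conversion of luciferin-PPXE (25uM, equal to KM) to luciferin, after 60 min at RT with an NADPH-regenerating system.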

Assay [10] deals with Cytochrome P450 2C19 (Homo sapiens) (UniProt P33261). The assay can be described thus: qHTS Assay for Inhibitors and Substrates of Cytochrome P450 2C19 (AID 899; active = well fitted curve in the direction sought with a large enough effect; an effect the other way counts as inactive or inconclusive; also: potency is read from the fitted curve at half-maximal effect; nearly all actives have a fitted effect of over 60% in size). The following applies: recombinant CYP2C19, luciferin-H EGE luminescence; series mostly up to 11.4 µM. In outline: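 Reactions contain 5nM enzyme, 10uM Luciferin-H EGE (KM) and 50mM KPO4; compound preincubates 10 min at 37C, NADPH regeneration starts turnover for 60 min. Luminescence after detection reagent gives activity.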
Sequence of Cytochrome P450 2C19 (Homo sapiens) (P33261 whole entry, looked up): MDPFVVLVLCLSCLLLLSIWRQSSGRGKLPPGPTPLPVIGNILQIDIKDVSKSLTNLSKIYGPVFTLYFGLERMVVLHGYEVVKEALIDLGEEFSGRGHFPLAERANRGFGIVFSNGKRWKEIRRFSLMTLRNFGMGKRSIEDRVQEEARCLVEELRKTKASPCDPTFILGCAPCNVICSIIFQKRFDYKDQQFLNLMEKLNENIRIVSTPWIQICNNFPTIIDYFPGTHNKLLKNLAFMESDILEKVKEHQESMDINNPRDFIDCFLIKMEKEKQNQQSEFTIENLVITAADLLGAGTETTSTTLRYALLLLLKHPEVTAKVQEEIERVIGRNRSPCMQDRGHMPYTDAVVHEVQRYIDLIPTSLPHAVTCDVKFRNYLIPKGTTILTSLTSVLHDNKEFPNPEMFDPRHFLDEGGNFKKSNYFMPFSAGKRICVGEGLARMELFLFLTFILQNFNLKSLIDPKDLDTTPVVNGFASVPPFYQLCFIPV

Assay [11] in a line: qHTS Assay for Identification of Small Molecule Agonists for Hypoxia Response Element Signaling Pathway (AID 914; active = well fitted activation curve with a large enough effect in the signal ratio, with a control signal flat, not every such curve was filed as active; the % refers to the signal ratio; also: % of control where 0% means no effect). The following applies: ME-180 (cervical carcinoma) HRE-bla reporter, beta-lactamase ratio, CoCl2, 17 h; activation: active compounds read high. In outline: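 In Opti-MEM containing 0.5% dialyzed FBS and 10 mM HEPES, ME-180 HRE-bla cells received a compound titration and EC50 CoCl2. They were incubated 17 hours, then CCF4-loaded 2.5 hours at room temperature before ratio reading.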
In general terms: qHTS replaces the single test concentration by a dilution series.

Assay [12] addresses Cytochrome P450 2D6 (Homo sapiens) (UniProt P10635). The assay can be described thus: qHTS Assay for Inhibitors and Substrates of Cytochrome P450 2D6 (AID 891; active = well fitted curve in the direction sought with a large enough effect; an effect the other way counts as inactive or inconclusive; also: potency is read from the fitted curve at half-maximal effect; nearly all actives have a fitted effect of over 60% in size). The following applies: recombinant CYP2D6, luciferin-ME EGE luminescence; series mostly up to 11.4 µM. In outline: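 Luminescent read-out of luciferin formed by 5 nM human CYP2D6 demethylating 30 uM Luciferin-ME EGE (Km level) over 60 min at room temperature after NADPH regeneration addition. Data normalized to full inhibition by 1.43 uM quinidine.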

In assay [13] the target is Cytochrome P450 2C9 (Homo sapiens) (UniProt P11712). As to the kind of experiment: qHTS Assay for Inhibitors and Substrates of Cytochrome P450 2C9 (AID 883; active = well fitted curve in the direction sought with a large enough effect; an effect the other way counts as inactive or inconclusive; also: potency is read from the fitted curve at half-maximal effect; nearly all actives have a fitted effect of over 60% in size). Particulars: recombinant CYP2C9, luciferin-H luminescence, 60 min; series mostly up to 11.4 µM. In outline: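 Turnover of Luciferin-H (100uM, KM) by 10nM human CYP2C9 was measured over 60 min at 37C with NADPH regeneration; inhibitors and some substrates reduce luminescence. Data normalized to sulphaphenazole 57uM.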
Sequence of Cytochrome P450 2C9 (Homo sapiens) (P11712 whole entry, looked up): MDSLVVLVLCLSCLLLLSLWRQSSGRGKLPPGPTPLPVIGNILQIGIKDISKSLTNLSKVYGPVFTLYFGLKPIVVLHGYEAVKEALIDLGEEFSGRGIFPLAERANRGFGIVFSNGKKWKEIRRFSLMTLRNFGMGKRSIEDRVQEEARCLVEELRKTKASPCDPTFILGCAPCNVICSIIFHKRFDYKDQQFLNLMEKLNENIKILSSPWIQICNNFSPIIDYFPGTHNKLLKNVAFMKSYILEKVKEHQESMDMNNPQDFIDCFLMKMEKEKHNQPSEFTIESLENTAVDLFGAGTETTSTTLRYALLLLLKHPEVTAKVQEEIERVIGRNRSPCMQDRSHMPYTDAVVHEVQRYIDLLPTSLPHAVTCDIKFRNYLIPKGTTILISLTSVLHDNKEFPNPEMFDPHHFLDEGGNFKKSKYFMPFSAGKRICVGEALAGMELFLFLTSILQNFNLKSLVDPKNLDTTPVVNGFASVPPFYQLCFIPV

Assay [14] has as its target Cytochrome P450 3A4 (Homo sapiens) (UniProt P08684). As to the kind of experiment: qHTS Assay for Inhibitors and Substrates of Cytochrome P450 3A4 (AID 884; active = well fitted curve in the direction sought with a large enough effect; an effect the other way counts as inactive or inconclusive; also: potency is read from the fitted curve at half-maximal effect; nearly all actives have a fitted effect of over 50% in size). The following applies: recombinant CYP3A4, Luciferin-PPXE luminescence; series mostly up to 57.1 µM. In outline: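 Luminescent readout of luciferin produced by CYP3A4 (20 nM) dealkylation of Luciferin-PPXE, 25 uM (its KM). NADPH-driven reaction ran 60 min at RT after 10 min compound preincubation; data scaled to 57 uM ketoconazole as 100% inhibition.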

Sequence of Cytochrome P450 3A4 (Homo sapiens) (P08684 whole entry, looked up): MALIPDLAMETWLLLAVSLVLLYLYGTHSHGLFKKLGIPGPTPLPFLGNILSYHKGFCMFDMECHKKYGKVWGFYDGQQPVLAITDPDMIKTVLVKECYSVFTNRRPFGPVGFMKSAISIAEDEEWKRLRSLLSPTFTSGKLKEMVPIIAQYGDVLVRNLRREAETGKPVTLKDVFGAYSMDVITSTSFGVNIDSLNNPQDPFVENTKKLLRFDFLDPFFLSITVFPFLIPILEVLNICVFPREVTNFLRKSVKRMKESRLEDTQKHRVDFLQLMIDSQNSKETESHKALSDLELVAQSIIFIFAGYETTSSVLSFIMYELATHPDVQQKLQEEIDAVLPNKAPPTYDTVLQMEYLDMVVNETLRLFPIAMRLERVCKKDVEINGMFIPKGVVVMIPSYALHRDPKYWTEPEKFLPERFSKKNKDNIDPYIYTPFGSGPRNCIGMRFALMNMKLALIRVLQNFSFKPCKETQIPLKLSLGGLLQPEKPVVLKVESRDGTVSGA
Sequence of Cytochrome P450 1A2 (Homo sapiens) (P05177 whole entry, looked up): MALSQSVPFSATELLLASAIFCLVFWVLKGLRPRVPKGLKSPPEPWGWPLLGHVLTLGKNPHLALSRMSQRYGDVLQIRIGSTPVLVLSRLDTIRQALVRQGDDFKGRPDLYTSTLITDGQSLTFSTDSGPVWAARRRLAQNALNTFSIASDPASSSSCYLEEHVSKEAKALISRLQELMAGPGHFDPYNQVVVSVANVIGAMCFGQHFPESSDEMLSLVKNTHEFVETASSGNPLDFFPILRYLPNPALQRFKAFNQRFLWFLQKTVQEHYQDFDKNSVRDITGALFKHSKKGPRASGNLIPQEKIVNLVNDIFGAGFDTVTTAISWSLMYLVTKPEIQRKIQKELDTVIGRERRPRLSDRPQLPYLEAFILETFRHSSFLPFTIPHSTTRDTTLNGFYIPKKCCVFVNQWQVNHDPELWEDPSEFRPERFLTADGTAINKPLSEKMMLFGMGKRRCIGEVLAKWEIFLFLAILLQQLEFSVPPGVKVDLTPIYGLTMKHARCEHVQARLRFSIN
Sequence of Cytochrome P450 2D6 (Homo sapiens) (P10635 whole entry, looked up): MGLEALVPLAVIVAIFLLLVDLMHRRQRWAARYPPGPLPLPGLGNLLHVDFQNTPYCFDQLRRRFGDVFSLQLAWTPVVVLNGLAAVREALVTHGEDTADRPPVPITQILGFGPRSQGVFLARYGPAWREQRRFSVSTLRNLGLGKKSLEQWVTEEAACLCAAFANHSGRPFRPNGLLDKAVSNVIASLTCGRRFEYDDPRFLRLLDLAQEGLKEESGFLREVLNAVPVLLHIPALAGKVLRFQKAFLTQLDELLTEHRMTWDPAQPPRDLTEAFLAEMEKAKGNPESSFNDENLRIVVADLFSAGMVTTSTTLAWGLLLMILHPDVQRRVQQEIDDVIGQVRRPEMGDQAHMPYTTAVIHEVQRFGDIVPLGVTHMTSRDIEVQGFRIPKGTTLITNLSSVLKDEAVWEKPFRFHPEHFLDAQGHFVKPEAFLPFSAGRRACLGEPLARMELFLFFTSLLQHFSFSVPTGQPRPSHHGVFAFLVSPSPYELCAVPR

With `Clc1ccc(Cl)c(Nc2ccnc(SCc3ccccc3)n2)c1`, the Potency in [1] was greater than 11.4 µM; in assay [3], 0.501 µM (active); in [5] it was greater than 46 µM; in [6], greater than 9.22 µM; in assay [10], 5.01 µM (active). The activity change, negative = inhibition in assay [2] is 1.81%. The activity, negative = inhibition in [4] is 0.24%. The Potency result in assay [7], in [8] and in assay [9] was “inactive” each time. Further, the activation in assay [11] was -13.8%.

As to `Cc1nc2cnc(Oc3cccc(Cl)c3)nc2n(C[C@H]2CCCO2)c1=O`, the Potency was greater than 11.4 µM in assay [1], 7.94 µM (active) in assay [3], greater than 9.22 µM in [5] and greater than 46 µM in [6]. For the same molecule, the activity change, negative = inhibition in [2] is -15.8%. The activity, negative = inhibition in [4] is -6.17%. Further, the Potency entry in assay [7], in assay [8] and in [9] was “inactive” in each case.

Turning to `CN1CCN(CC(=O)N2c3ccccc3Sc3cc4ccccc4cc32)CC1`, the Potency in assay [1] was greater than 11.4 µM; in assay [5] it was greater than 46 µM; in assay [6], greater than 9.22 µM. Besides, the activity change, negative = inhibition is 12.2% in assay [2] and -21.6% [at 2.29 µM] in [3]. Also, the activity, negative = inhibition in assay [4] is -5.37%. The Potency entry in [7], in assay [8] and in assay [9] was “inactive” throughout.

For the molecule `Nc1nc(SCCc2ccccc2)c2[nH]cnc2n1`, the Potency is greater than 11.4 µM in assay [1]; 3.16 µM (active) in [3]; greater than 46 µM in assay [5]; greater than 9.22 µM in assay [6]; 0.631 µM (active) in [10]. In addition, in assay [2], the activity change, negative = inhibition is -4.07%. For the same molecule, the activity, negative = inhibition in [4] was -1.34%. The Potency entry in assay [7], in assay [8] and in assay [9] was “inactive” each time.

`N/N=C1/c2ccccc2N[C@H]1OC(=O)Nc1ccccc1`: the Potency in [1] was greater than 11.4 µM; in assay [3], 0.501 µM (active); in assay [5], greater than 46 µM; in assay [6], greater than 9.22 µM; in assay [12] it was 3.16 µM (active). In addition, in [2], the activity change, negative = inhibition was -4.61%. For the same molecule, the activity, negative = inhibition in assay [4] is -9.98%. Moreover, the Potency result in assay [7] and in [8] was “inactive” each time.

As to `O=C(c1cc(C(F)(F)F)cc(C(F)(F)F)c1)N1CCC[C@@]2(CCN(Cc3ccccc3)C2)C1`, the Potency in [1] was greater than 11.4 µM; in assay [3], 25.1 µM (active); in assay [6] it was greater than 46 µM. Moreover, the activity change, negative = inhibition in assay [2] was 2.92%. The activity, negative = inhibition in [4] was 7.65%. Moreover, the Potency result in [7], in [8] and in assay [9] was “inactive” throughout.

In the case of `c1ccc(SCCc2ccncc2)cc1`, the Potency was greater than 11.4 µM in [1]; 0.2 µM (active) in assay [3]; greater than 46 µM in assay [5]; greater than 9.22 µM in [6]; 1.26 µM (active) in assay [13]; 2.51 µM (active) in assay [14]. The Potency is 1.26 µM (active) in assay [12] and 0.794 µM (active) in [10]. Also, the activity change, negative = inhibition in assay [2] is 9.37%. Moreover, the activity, negative = inhibition in assay [4] was -2.72%. The Potency result in assay [8] and in assay [9] was “inactive” in each case.
